Only some compounds are listed: those with a hit (about 1.2% of all), similar ones and a draw of the others.
B2AR arrestin: qHTS assay of beta-arrestin-biased ligands of beta2-adrenergic receptor. beta-arrestin recruitment to beta2AR, cell-based reporter. Potency, µM (titrated, usually from 46.1 µM), inactives show at the top dose activation, usual class: activators. 330,000 compounds, 0.02% hits;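 further: 0% = DMSO controls and full agonism = EC100 isoproterenol or metaproterenol; nearly all actives have a fitted effect of over 65% in size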
BRCA1 expr act: qHTS Assay to Identify Small Molecule Activators of BRCA1 Expression. 380,000 compounds, 1.1% hits. Potency, µM (doses to about 46.1 µM), inactives show at the top dose activation, actives largely listed as activators. MCF7-BRCA1-FFLuc reporter, luminescence, 48 h; response scale: scaled: vehicle 0%, 10 µM genistein 100%; further: nearly all actives have a fitted effect of over 80% in size
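First, MCF7-BRCA1-FFLuc cells (2000/well) attach for 2 h; next, compounds are pin-added and incubated 48 h at 37 °C; finally, luciferase reagent is added and luminescence read after 15 min.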
Mito fusion act: qHTS Assay for Small Molecule Inhibitors of Mitochondrial Division or Activators of Mitochondrial Fusion | S. cerevisiae fusion-defective mutant growth rescue, CellTiterGlo 48 h | Potency, µM (top dose mostly 46.1 µM), inactives show top-dose growth rescue (activation), hits mostly activators | 320,000 compounds, 0.23% hits; further: % of control where 0% means no effect; nearly all actives have a fitted effect of over 45% in size
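Compounds are tested for their ability to restore growth of mitochondrial fusion-defective yeast strains at non-permissive 37C in YPEG medium over 48 hours. Viability is quantified by luciferase luminescence.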
ERG Ets-DNA blk: qHTS for Small Molecule Inhibitors of the ERG Ets/DNA interaction; fluorescence polarization, His-ERG Ets domain / labelled DNA; Potency, µM (titrated, usually from 76.9 µM), without a hit: top-dose FP activity, negative = inhibition, most hits filed as inhibitors; 370,000 compounds, 0.028% hits; AID 624246, 2012; active means well fitted inhibition curve with a large enough effect in the polarisation, with a control signal flat; inconclusive means small, poorly fitted or top-dose-only effect, or effect the other way, or a change in a side signal; inactive means no such curve, though single readings can be large or run the other way; the % refers to the polarisation;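 further: polarization taken with two DNA probes labelled with fluorescein and Texas red; % of control where 0% means no effect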
Target sequence (P11308 whole entry, looked up, the tested form may be a part): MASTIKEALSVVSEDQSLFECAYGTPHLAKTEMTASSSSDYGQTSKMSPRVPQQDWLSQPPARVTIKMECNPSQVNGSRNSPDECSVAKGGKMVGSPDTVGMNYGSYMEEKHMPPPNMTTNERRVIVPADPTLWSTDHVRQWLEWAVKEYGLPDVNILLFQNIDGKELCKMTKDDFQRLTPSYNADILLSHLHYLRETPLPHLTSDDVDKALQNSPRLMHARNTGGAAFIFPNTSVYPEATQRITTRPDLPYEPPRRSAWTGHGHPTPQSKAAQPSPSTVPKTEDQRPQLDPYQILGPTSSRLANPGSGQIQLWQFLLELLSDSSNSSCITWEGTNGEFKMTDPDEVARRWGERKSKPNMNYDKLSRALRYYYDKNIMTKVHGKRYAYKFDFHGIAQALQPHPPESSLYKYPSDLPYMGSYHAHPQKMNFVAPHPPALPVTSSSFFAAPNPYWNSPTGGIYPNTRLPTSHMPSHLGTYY
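His-tagged ERG Ets domain (1 uM in the protein solution; 300mM KCl, 50mM Tris-HCl, 1mM EDTA, 1mM DTT, pH 7.5) received compound, then a probe mix of 5 nM fluorescein-DNA and 100nM Texas-615-DNA. Fluorescence polarization was read for both dyes.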
The depositor's hits bear a star; ! = not active in a repeat. Unless noted, the call rests on the fitted dose curve; in most records, active means well fitted curve in the direction sought with a large enough effect; inconclusive means small, poorly fitted or top-dose-only effect, or another doubt; inactive means no such curve, though single readings can be large; an effect the other way counts as inactive or inconclusive. Potency means the concentration at half of the fitted maximal effect.

What do the screens show for `O=c1oc2ccc(Cl)cc2cc1-c1nnc(Nc2cccc(C(F)(F)F)c2)s1`?
B2AR arrestin: 0%; BRCA1 expr act: -4%; Mito fusion act: -2%; ERG Ets-DNA blk: -15%

What do the screens show for `O=[N+]([O-])c1ccc2c(c1)/C(=C/c1ccc(C=S)cc1)C=C2`?
BRCA1 expr act: 0%

How did O=S(=O)(c1ccc(-c2csc(=Nc3ccc(F)cc3)n2CCCCCCO)cc1)N1CCCC1 do in these assays?
ERG Ets-DNA blk: -1%

How did COc1ccc(-c2noc(-c3ccoc3C)n2)cc1 do in these assays?
B2AR arrestin: 0%; BRCA1 expr act: 11µM*; Mito fusion act: 8%; ERG Ets-DNA blk: -12%

Results for Cc1ccc(-n2nnc3ccccc3c2=O)cc1C ?
B2AR arrestin: 0%; BRCA1 expr act: 4.5µM*; Mito fusion act: 1%; ERG Ets-DNA blk: 3%

What do the screens show for `O=C(Cc1ccccc1)Nc1ccc2c(c1)CCC2`?
B2AR arrestin: 0%; BRCA1 expr act: inconclusive; Mito fusion act: -4%; ERG Ets-DNA blk: 0%

How did O=C(CSc1ccc(-c2cccs2)nn1)c1cccs1 do in these assays?
B2AR arrestin: 0%; BRCA1 expr act: 11µM*; Mito fusion act: 2%; ERG Ets-DNA blk: 9%

How did CCc1ccc(OCC(=O)N(Cc2ccc(C(C)C)cc2)C2CCS(=O)(=O)C2)cc1 (stereo not drawn) do in these assays?
ERG Ets-DNA blk: -2%

Results for CCOc1ccc(NC(=O)N2CCOc3ccccc32)cc1 ?
ERG Ets-DNA blk: -3%

How did CC(=O)Nc1cccc(-c2nnc(-c3ccccc3)o2)c1 do in these assays?
B2AR arrestin: 0%; BRCA1 expr act: 6.3µM*; Mito fusion act: -2%; ERG Ets-DNA blk: -3%

What do the screens show for `COc1ccc(-c2nc(Cn3c(SCc4ccccc4F)nc4cccnc43)c(C)o2)cc1`?
ERG Ets-DNA blk: 0%

What do the screens show for `Cc1cc(OCCN2CCOCC2)ccc1Cl`?
B2AR arrestin: 5%; BRCA1 expr act: 13µM*; Mito fusion act: -1%; ERG Ets-DNA blk: -6%

How did Fc1ccc(C(c2nnc(-c3ccccc3)o2)N2CCN(c3ccccc3)CC2)c(Cl)c1 (stereo not drawn) do in these assays?
ERG Ets-DNA blk: -4%

Results for Cc1cc(N2CCCCC2)nc2ccc(NC(=O)/C=C/c3ccc(OCCC(C)C)cc3)cc12 ?
ERG Ets-DNA blk: 5%

How did Nc1ccc(Oc2cc(N)cc(Oc3ccccc3)c2)cc1 do in these assays?
B2AR arrestin: 0%; BRCA1 expr act: 7.1µM*; Mito fusion act: -28%; ERG Ets-DNA blk: -1%

What do the screens show for `CC(=O)c1ccc(NC(=O)c2sc(-n3nc(C)c(Cc4ccccc4)c3C)nc2C)cc1`?
ERG Ets-DNA blk: 2%

What do the screens show for `Cc1ccc(SCc2ccc(C(=O)N3CCCC3)cc2)cc1`?
B2AR arrestin: 0%; BRCA1 expr act: 11µM*; Mito fusion act: 17%; ERG Ets-DNA blk: 1%

Results for Oc1c(CN2CCOCC2)cc(COCc2ccccc2)c2cccnc12 ?
B2AR arrestin: 5.8µM*; BRCA1 expr act: -92%; Mito fusion act: -8%; ERG Ets-DNA blk: 8%

How did COc1cc(NC(=O)c2ccccc2Cl)ccc1NC(=O)c1cccs1 do in these assays?
B2AR arrestin: 0%; BRCA1 expr act: 6.3µM*; Mito fusion act: 17%; ERG Ets-DNA blk: 7%

How did Clc1cccc(CSc2nc3ccncc3[nH]2)c1 do in these assays?
B2AR arrestin: -1%; BRCA1 expr act: 8.9µM*; Mito fusion act: 2%; ERG Ets-DNA blk: 1%

How did O=c1n(Cc2ccccc2Cl)nc2n1-c1ccccc1SC2 do in these assays?
B2AR arrestin: -1%; BRCA1 expr act: 11µM*; Mito fusion act: 13%; ERG Ets-DNA blk: -4%

What do the screens show for `O=C(Cn1nnc(-c2ccc3c(c2)OCO3)n1)Nc1ccccc1C(=O)O`?
B2AR arrestin: -1%; BRCA1 expr act: 11µM*; Mito fusion act: 1%; ERG Ets-DNA blk: 44%

How did O=C(COc1ccc(Cl)cc1Cl)NC(=S)Nc1ccccc1C(=O)O do in these assays?
B2AR arrestin: 0%; Mito fusion act: 1%

How did Cc1ccc(OCC(=O)O/N=C(\N)c2ccccn2)cc1 do in these assays?
B2AR arrestin: 0%; BRCA1 expr act: 6.3µM*; Mito fusion act: -4%; ERG Ets-DNA blk: 1%

Results for CCC[N+](C)(C)c1ccc(/C=C/c2ccnc3ccccc23)cc1 ?
BRCA1 expr act: -54%

What do the screens show for `Cc1ccc(Cn2cnc3nc4c(cc3c2=O)CC(C)CC4)cc1` (stereo not drawn)?
ERG Ets-DNA blk: -5%

What do the screens show for `N#C/C(=C\c1ccccc1[N+](=O)[O-])c1nc(C2CC2)cs1`?
B2AR arrestin: 0%; BRCA1 expr act: 0%; Mito fusion act: 20µM*; ERG Ets-DNA blk: -14%

What do the screens show for `CC1CCCC(NC(=O)c2ccc3c(c2)OCCO3)C1C` (stereo not drawn)?
B2AR arrestin: 0%; BRCA1 expr act: 7.1µM*; Mito fusion act: 5%; ERG Ets-DNA blk: -2%

What do the screens show for `O=C(CSc1nnc(-c2cccc(Cl)c2)o1)Nc1ccc2c(c1)OCCO2`?
B2AR arrestin: 0%; BRCA1 expr act: 7.9µM*; Mito fusion act: 2%; ERG Ets-DNA blk: -4%

What do the screens show for `O=C(c1ccc([N+](=O)[O-])cc1)n1nc(-c2ccccc2)nc1NCc1ccccc1`?
B2AR arrestin: 0%; BRCA1 expr act: 69%; Mito fusion act: 0%; ERG Ets-DNA blk: -2%

Results for c1ccc(-c2nc3ccccc3s2)nc1 ?
B2AR arrestin: 0%; BRCA1 expr act: 8.9µM*; Mito fusion act: 2%; ERG Ets-DNA blk: -4%

How did COc1ccc(C2CC2/C(=N/O)c2ccccn2)cc1 (stereo not drawn) do in these assays?
B2AR arrestin: 0%; BRCA1 expr act: 54%; Mito fusion act: -3%; ERG Ets-DNA blk: 2%

What do the screens show for `COc1ccc2oc(-c3ccco3)cc(=O)c2c1`?
B2AR arrestin: 13%; BRCA1 expr act: 6.3µM*; Mito fusion act: -10%; ERG Ets-DNA blk: -21%

How did CCn1c(=O)cc(OCC(=O)N2CCN(c3ccc(OC)cc3)CC2)c2ccccc21 do in these assays?
BRCA1 expr act: -29%; ERG Ets-DNA blk: 0%

What do the screens show for `CCc1c(C)sc2c1CCN(Cc1ccccc1)C2c1ccccc1` (stereo not drawn)?
ERG Ets-DNA blk: 8%

Results for CCc1nnc(NC(=O)c2ccc(OC)cc2)s1 ?
B2AR arrestin: 0%; BRCA1 expr act: 7.1µM*; Mito fusion act: -1%; ERG Ets-DNA blk: -8%

What do the screens show for `C/C(=N\Nc1nccnc1Cl)c1ccc(F)cc1`?
B2AR arrestin: 0%; BRCA1 expr act: 8.9µM*; Mito fusion act: 6%; ERG Ets-DNA blk: 12%

What do the screens show for `O=C(NCCc1ccc(F)cc1)Nc1ccc2c(c1)OCO2`?
B2AR arrestin: 0%; BRCA1 expr act: 13µM*; Mito fusion act: -1%; ERG Ets-DNA blk: -1%

What do the screens show for `CC1=C(C)C(=O)C(CCCCC#CCCCC#CCO)=C(C)C1=O`?
B2AR arrestin: 6%; BRCA1 expr act: -16%; Mito fusion act: 18µM*!; ERG Ets-DNA blk: 7%

Results for CC(=O)C1=C(O)C(=O)N(Cc2cccnc2)C1c1ccccc1Cl (stereo not drawn) ?
B2AR arrestin: 0%; BRCA1 expr act: 27%; Mito fusion act: 2%; ERG Ets-DNA blk: -2%

From PubChem BioAssay
